Consider 5 molecules from PubChem BioAssay.

Test [1] in a line: viability loss in pontine glioma line – cell-based, SU-DIPG-XIII, MIPE4.0, CellTiter-Glo, qHTS, dose response (AID 1347061; cut-off not given, nearly all actives have AC50 up to about 37 µM;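 further: cells exposed to compound for 48 hours before readout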). The settings on record: CellTiter-Glo ATP luminescence.
Test [2] in a line: viability loss in pontine glioma line – cell-based, JHH-DIPG-1, MIPE4.0, CellTiter-Glo, qHTS, dose response (AID 1347062; cut-off not given, nearly all actives have AC50 up to about 27 µM;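 on AC50: cells exposed to compound for two days before readout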). The settings on record: JHH-DIPG-1 viability, CellTiter-Glo ATP luminescence.
Test [3] can be described thus: viability loss in pontine glioma line – cell-based, SU-DIPG-IV, MIPE4.0, CellTiter-Glo, qHTS, dose response (AID 1347063).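 Further: compound exposure lasted 48 hours before the viability readout.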 The note with it: CellTiter-Glo ATP luminescence.
Test [4] can be described thus: growth inhibition of DIPG cells – cell-based, MIPE4.0 library, CellTiter-Glo luminescence, qHTS (AID 1347066).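 Further: cells exposed to compound for 48 hours before readout.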 The note with it: SU-DIPG-VI viability, CellTiter-Glo ATP luminescence.
The nature of test [5]: JHH-DIPG-1 glioma cell viability, MIPE5.0 library, CellTiter-Glo luminescence, qHTS (AID 1347067; cut-off not given, nearly all actives have AC50 up to about 26 µM;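 further: cells exposed to compound for 48 hours before readout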). The note with it: JHH-DIPG-1 glioma viability, CellTiter-Glo ATP luminescence.
Test [6] can be described thus: growth inhibition of DIPG cells – cell-based, MIPE5.0 library, qHTS (AID 1347068; cut-off not given, nearly all actives have IC50 up to about 30 µM). The settings on record: SU-DIPG-XXV viability.
Test [7] in a line: compounds altering HSF1 focus formation in cells – imaging, Selleck Cancer Library (AID 1347162; in the data active means plate-normalised HSF1 focus index below about 0.46). The settings on record: human cells, HSF1 nuclear foci imaging, at 10 µM; SSMD: measured here: HSF1 foci SSMD mean; cell count: measured here: cell number; plate-normalised HSF1 focus index: stronger effect = lower value.
Test [8] is described as follows: viability loss with induced miR-34 in A549 – imaging, A549 dox-inducible miR-34, nuclei and caspase counts, primary screen (AID 1347080;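 active means compounds whose cell count with miR-34 switched on is under 0.7 times the count with it off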). The note with it: A549 miR-34 inducible, Hoechst nuclei count, 48 h.
Test [9] is described as follows: MELAS cybrid and Rieske KO viability enhancers – cell-based, MELAS cybrids, Rieske KO mouse fibroblasts, CellTiter-Glo, primary screen (AID 1508586;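 active means mean z-score across replicates of 1.96 or higher in either the MELAS or the Rieske mutant cell line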;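 further: z relative to plate mean and SD of compound and empty wells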). The settings on record: low glucose.
The nature of test [10]: viability loss in pontine glioma line – cell-based, SU-DIPG-XIII, MIPE5.0, CellTiter-Glo, qHTS, dose response (AID 1347064; cut-off not given, nearly all actives have AC50 up to about 23 µM;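 further: cells exposed to compound for 48 hours before the viability read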). The note with it: CellTiter-Glo ATP luminescence.
A short description of test [11]: viability loss in pontine glioma line – cell-based, SU-DIPG-XXV, MIPE5.0, CellTiter-Glo, qHTS, dose response (AID 1347065; cut-off not given, nearly all actives have AC50 up to about 26 µM;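 further: cells exposed to compound for 48 hours before ATP readout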). The note with it: CellTiter-Glo ATP luminescence.
Test [12] is described as follows: growth inhibition, single agent or in combination, cell-based, chromothripsis tumors, cisplatin or BGB combos (AID 1671449; in the data active means inhibition above about 80%;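 further: cells exposed for 96 hours; 0% = vehicle DMSO and 100% = killing by high DMSO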). The settings on record: LFS_MB_P medulloblastoma cells.
Test [13] is described as follows: growth inhibition, single agent and combos, cell-based, chromothripsis tumors, cisplatin or BGB combos (AID 1671450; in the data active means inhibition above about 80%;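 further: cells exposed to compound for four days; 0% = vehicle DMSO and 100% = cell killing by high DMSO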). The note with it: HDN33 neuroblastoma cells, stronger effect = higher value.
Test [14] in a line: growth inhibition, single agents and combos, ICB984, cell-based, cisplatin or BGB combos, synergistic combos for chromothripsis tumors (AID 1671451; call rule not given here;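 further: cells exposed for 96 hours before readout; 0% = vehicle DMSO and 100% = killing by high DMSO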). The note with it: ICB984 medulloblastoma cells, drug combinations, stronger effect = higher value.
The nature of test [15]: growth inhibition, single agents and combos, HTB85, cell-based, BGB or cisplatin IC20 combos, synergistic combos for chromothripsis tumors (AID 1671453; in the data active means inhibition above about 80%;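 further: cells exposed for 96 hours before readout; 0% = vehicle DMSO and 100% = high DMSO killing control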). The settings on record: HTB85 osteosarcoma cells, drug combinations, stronger effect = higher value.
The nature of test [16]: growth inhibition, MDA-MB-436, cell-based, BGB or cisplatin combos, synergistic combos for chromothripsis tumors (AID 1671458; call rule not given here;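 further: cells exposed for 96 hours; 0% = vehicle DMSO and 100% = killing by high DMSO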). The note with it: MDA-MB-436 breast carcinoma growth inhibition, drug combinations, stronger effect = higher value.
Test [17] is described as follows: BT084 cell growth, single and combined drugs, ICGC_MB145, cisplatin and BGB IC40 combos (AID 1671461; in the data active means inhibition above about 80%;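 further: cells exposed to drugs for 96 hours; 0% = vehicle DMSO and 100% = high DMSO full killing control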). The settings on record: BT084 medulloblastoma cells, drug combinations, stronger effect = higher value.
Test [18] is described as follows: RCMB18 cell growth, single agent and combined, cisplatin and BGB IC40 combos (AID 1671462; in the data active means inhibition above about 80%;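 further: cells exposed to compound for four days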). The settings on record: RCMB18 medulloblastoma cells, stronger effect = higher value.
A short description of test [19]: CRL1545 cell growth, single agent and combined, cisplatin and BGB IC20 combos (AID 1671464; in the data active means inhibition above about 80%;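 further: cells exposed to compound for 96 hours before readout; 0% = vehicle DMSO and 100% = high DMSO killing control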). The note with it: CRL1545 osteosarcoma cells, stronger effect = higher value.
Where [20] appears, read: measured here: with BGB IC20 combination, at 0.5 µM.
[21] abbreviates: measured here: with cisplatin IC20 combination, at 0.5 µM.

Inconclusive results are not listed. Activity calls are given as the source filed them. Unless noted, cut-off not given; nearly all actives show AC50 up to about 30 µM.

For the molecule `Cc1ccn(-c2ccc(-c3ncco3)cc2)c(=O)c1-c1ccc2nc(N)ncc2c1`, the call in [1], in test [2], in test [3], in test [4] and in test [5] was inactive.
As to `N#CC[C@H](C1CCCC1)n1cc(-c2ncnc3[nH]ccc23)cn1`, the molecule was called inactive in [1], in test [2], in test [3], in test [4] and in test [6]. The molecule also registered an SSMD in [7] of 3.63. Further, in test [7], the cell count was determined as 7430. Further, the plate-normalised HSF1 focus index in test [7] was 1.23 (inactive).
`COc1cc2c(cc1OC)[C@@H]1Cc3ccc(OC)c(OC)c3CN1CC2`: the call in test [1], in test [2], in [3] and in [4] was inactive. Besides, the fold change in test [8] (stronger effect = lower value, cell number ratio, induced over uninduced) is 0.902 (inactive); in test [8] (measured here: relative caspase fold change +Dox/-Dox), 0.654. In addition, the cell count in [8] (measured here: total cells with miR-34 induction, stronger effect = lower value) was 9170; in [8] (measured here: total cells without miR-34 induction) it was 10200. In addition, the z-score was -0.395 (inactive) in test [9] (MELAS cybrid survival, CellTiter-Glo 48 h, stronger effect = higher value) and 0.428 in [9] (Rieske KO mouse fibroblast survival, CellTiter-Glo 72 h).
On to `N#CC1(c2cccc(C(=O)Nc3cc(Oc4ccc5nc(NC(=O)C6CC6)sc5n4)ccc3F)c2Cl)CC1`, for which the half-maximal activity concentration (AC50) in test [1] is 935 nM (active); in test [2], 18700 nM (active); in test [10], 742 nM (active); in test [11] it was 833 nM (active). Moreover, the molecule was called inactive in test [4].
For `CC(C)OC(=O)[C@H](C)N[P@](=O)(OC[C@H]1O[C@@H](n2ccc(=O)[nH]c2=O)[C@](C)(F)[C@@H]1O)Oc1ccccc1`, the result in test [1], in [2], in [3], in [4] and in test [6] was inactive. Further, the AC50 in [5] was 2630 nM (active). The inhibition in [12] (at 0.5 µM, stronger effect = higher value) was -27.6% (inactive); in [12] (measured here: combination with BGB IC20, at 0.005 µM) it was -8.86%; in [12] (measured here: combination with BGB IC40, at 0.005 µM), -29.9%; in test [12] (measured here: combination with BGB IC40, at 0.05 µM), -32.6%; in [12] (measured here: combination with cisplatin, at 0.5 µM, stronger effect = higher value), -25.8%; in [12] (measured here: combination with cisplatin, at 5 µM, stronger effect = higher value), -29.3%. Moreover, the inhibition in test [13] (BGB combo, at 5 µM) was -36.1%; in [13] (at 0.5 µM), -7.68% (inactive); in test [13] (cisplatin combo, at 5 µM), -4.94%; in [13] (setting [20]) it was -9.88%; in test [13] (setting [21]), 5.66%; in [13] (single agent, at 5 µM) it was -12.1%. The inhibition in test [14] (BGB IC20 combo, at 0.005 µM) was -18%; in [14] (BGB IC40 combo, at 0.005 µM) it was -9.03%; in [14] (BGB IC40 combo, at 0.05 µM) it was -19.6%; in test [14] (at 0.5 µM), -6.96% (inactive); in [14] (cisplatin combo, at 0.05 µM) it was -25.8%; in test [14] (cisplatin combo, at 0.5 µM), -2.19%. Also, the inhibition in test [14] (cisplatin combo, at 5 µM) was -12.1%; in test [14] (measured here: 5 uM single agent, at 5 µM), -20.9%; in test [15] (at 0.5 µM), 14.1% (inactive); in [15] (measured here: with BGB IC20, at 0.5 µM), 45.6%; in [15] (measured here: with BGB IC20, at 5 µM) it was 9.23%; in [15] (measured here: with cisplatin IC20, at 0.5 µM) it was -3.56%. Also, the inhibition in test [15] (measured here: with cisplatin IC20, at 5 µM) is 2.16%; in [15] (single agent, at 5 µM), 7.57%; in test [16] (at 0.5 µM), -14.4% (inactive); in test [16] (measured here: BGB combination, at 0.5 µM) it was -6.51%; in test [16] (measured here: BGB combination, at 5 µM), -8.4%; in test [16] (measured here: cisplatin combination, at 0.5 µM), -26.3%. The inhibition was -27.6% in test [16] (measured here: cisplatin combination, at 5 µM); -5.65% (inactive) in test [17] (at 0.5 µM); -1.58% in test [17] (cisplatin combination, at 0.5 µM); -68.9% in test [17] (cisplatin combination, at 5 µM); -37.9% in test [17] (measured here: BGB IC40 combination 0.05 uM, at 0.05 µM); 12.2% in [17] (single agent, at 5 µM). Further, the inhibition in [18] (at 0.5 µM) is -12.6% (inactive); in test [18] (cisplatin combo, at 5 µM), -10.4%; in test [18] (measured here: BGB IC40 combination, at 0.05 µM), -14.6%; in [18] (measured here: combination with cisplatin, at 0.5 µM), 5.31%; in test [18] (single agent, at 5 µM), -3.36%; in test [19] (at 0.5 µM), 22.4% (inactive). Further, the inhibition in test [19] (setting [20]) was 2.82%; in test [19] (setting [21]), 31.1%; in [19] (single agent, at 0.05 µM), -4.05%; in [19] (single agent, at 5 µM), -21.1%.
